Experimental findings from PubChem BioAssay (NCATS) are described below.

Where “and” joins values, the source holds several entries; their conditions need not be identical. Equal entries are not always repeated. Inconclusive results are not listed. Where a structure was tested more than once in an assay, its records may differ in their call. Values without a mark were called inactive. Calls of active or inactive are those of the source. Calls follow the shape of the dose curve; as a rule, active = well fitted inhibition curve with a large enough effect; inconclusive = small, poorly fitted or top-dose-only effect; inactive = flat fitted curve, though single readings scatter.

One assay relates to GB4. Description: qHTS profiling for inhibitors of Plasmodium falciparum proliferation (AID 504749).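 Also: 0% = DMSO vehicle and full inhibition = artemisinin control.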 To be noted: P. falciparum in erythrocytes, SYBR Green DNA, 72 h; series mostly up to 28.7 µM. In short, it runs like this: (§1)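 Infected RBCs, 0.3% parasitemia/2.5% Hct final; cpd 72 h, 37 C, 5% CO2; lysis buffer with saponin/triton/SYBR Green I, o/n RT dark; FI 485/535; norm. to artemisinin (0.29 uM) and DMSO.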

The test system of another assay is HB3. Described as above. To be noted: P. falciparum in erythrocytes, SYBR Green DNA, 72 h; series mostly up to 28.7 µM. Summed up:
as §1

The subject of a further assay is ICS. Described as above. To be noted: P. falciparum in erythrocytes, SYBR Green DNA, 72 h; series mostly up to 28.7 µM. Summed up: as §1
The subject of a further assay is JCK. The description is as above. To be noted: P. falciparum in erythrocytes, SYBR Green DNA, 72 h; series mostly up to 28.7 µM. Summed up:
as §1

For another assay, the system named is N140. Described as above. As to conditions: P. falciparum in erythrocytes, SYBR Green DNA, 72 h; series mostly up to 28.7 µM. In short, it runs like this:
as §1

Another assay relates to P93_24. The assay is described as above. To be noted: P. falciparum in erythrocytes, SYBR Green DNA, 72 h; series mostly up to 28.7 µM. Summed up:
as §1

The next assay relates to P94_40. The assay is described as above. As to conditions: P. falciparum in erythrocytes, SYBR Green DNA, 72 h; series mostly up to 28.7 µM. In short, it runs like this: as §1
Another assay concerns PAD. Described as above. To be noted: P. falciparum in erythrocytes, SYBR Green DNA, 72 h; series mostly up to 28.7 µM. In short, it runs like this:
as §1

The next assay has as its system PC15. Described as above. As to conditions: P. falciparum in erythrocytes, SYBR Green DNA, 72 h; series mostly up to 28.7 µM. In short, it runs like this: as §1
Another assay relates to PC26. The description is as above. To be noted: P. falciparum in erythrocytes, SYBR Green DNA, 72 h; series mostly up to 28.7 µM. Summed up:
as §1

A further assay has as its system PC49. The description is as above. As to conditions: P. falciparum in erythrocytes, SYBR Green DNA, 72 h; series mostly up to 28.7 µM. Summed up: as §1
Another assay concerns SC27B. The description is as above. To be noted: P. falciparum in erythrocytes, SYBR Green DNA, 72 h; series mostly up to 28.7 µM. Summed up:
as §1

A further assay concerns TAB109. Described as above. As to conditions: P. falciparum in erythrocytes, SYBR Green DNA, 72 h; series mostly up to 28.7 µM. In short, it runs like this: as §1
The subject of the next assay is TAB113. The assay is described as above. As to conditions: P. falciparum in erythrocytes, SYBR Green DNA, 72 h; series mostly up to 28.7 µM. Summed up: as §1
The next assay relates to TAB165. The assay is described as above. To be noted: P. falciparum in erythrocytes, SYBR Green DNA, 72 h; series mostly up to 28.7 µM. In short, it runs like this:
as §1

The subject of the next assay is W2. The description is as above. To be noted: P. falciparum in erythrocytes, SYBR Green DNA, 72 h; series mostly up to 28.7 µM. In short, it runs like this:
as §1

A further assay has as its system CRL-7250. Description: Cytotoxic Profiling of Annotated Libraries Using Quantitative High-Throughput Screening (AID 1296008). Also: potency is read from the fitted curve at half-maximal effect. As to max response: % is scaled to controls: 0 for no effect and ±100 for the full control effect. As to conditions: Five cell lines viability, CellTiter-Glo ATP luminescence, 48-72 h; max response: active compounds read low. Summed up: (§2)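 Cytotoxicity was measured as CellTiter-Glo ATP luminescence, read after 10 min at room temperature. Compound treatment of the cells lasted 48 or 72 hr at 37 degrees Celsius in a qHTS format.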
(In ATP-based viability assays light output follows the ATP content of the culture.)

Another assay has as its system HEK293. The description is as above. To be noted: Five cell lines viability, CellTiter-Glo ATP luminescence, 48-72 h; max response: active compounds read low. In short, it runs like this: as §2
Another assay has as its system HaCat. The assay is described as above. To be noted: Five cell lines viability, CellTiter-Glo ATP luminescence, 48-72 h; max response: active compounds read low. Summed up: as §2
The next assay relates to KB-3-1. The assay is described as above. As to conditions: Five cell lines viability, CellTiter-Glo ATP luminescence, 48-72 h; max response: active compounds read low. Summed up: as §2
Also: nearly all actives have a fitted effect of over 60% in size.

For `O=C1CCC(N2C(=O)c3ccccc3C2=O)C(=O)N1` (stereo unspecified), the Potency entry in the assay on GB4, with HB3, in the assay with ICS, in the assay on JCK, with N140 and in the assay with P93_24 was “inactive” throughout. The Potency entry with P94_40, in the assay on PAD, with PC15, in the assay with PC26, with PC49 and in the assay on SC27B was “inactive” in each case. Besides, the Potency result with TAB109, with TAB113, with TAB165 and with W2 was “inactive” each time. Moreover, the max response with CRL-7250 is 1.53%; in the assay with HEK293, -7.21%; with HaCat, 2.55%; in the assay with KB-3-1 it was 0.83% and 2.13%. The call in the assay on CRL-7250, in the assay on HEK293 and in the assay with HaCat was inactive.

Consider `CCN(CC)CCCC(C)Nc1ccnc2cc(Cl)ccc12` (stereo unspecified), for which the max response was 3.49% in the assay with CRL-7250; -0.795% and 2.69% with KB-3-1. Further, the outcome in the assay on CRL-7250, in the assay with HEK293, in the assay with HaCat and with KB-3-1 was inactive.

Take `Cc1cnc(Nc2ccc(OCCN3CCCC3)cc2)nc1Nc1cccc(S(=O)(=O)NC(C)(C)C)c1`: the Potency in the assay on CRL-7250 was 3.72 µM (active); in the assay on HEK293, 5.17 µM (active); in the assay on HaCat it was 5.8 µM (active); in the assay on KB-3-1, 6.51 µM (active). The max response in the assay with HEK293 is 0.504%; in the assay with HaCat, 2.79%; with KB-3-1 it was 5.89%.

As for `c1ccc([C@H]2CN3CCSC3=N2)cc1`, the max response in the assay with CRL-7250 is -3.88% and 4.82%; in the assay on HEK293, -11.1%; in the assay with KB-3-1 it was -2.88% and 1.89%. Also, the result in the assay on HEK293 was inactive.

Take `Cc1cn[nH]c1`: the Potency entry in the assay with GB4, in the assay with HB3, in the assay with ICS, in the assay with JCK, in the assay on N140 and in the assay on P93_24 was “inactive” each time. Further, the Potency result in the assay on P94_40, with PAD, in the assay on PC15, in the assay with PC26, in the assay with PC49 and with SC27B was “inactive” each time. The Potency result in the assay with TAB109, with TAB113, with TAB165 and in the assay with W2 was “inactive” each time. Further, the Potency is 5.26 µM (active) with CRL-7250 and 4.69 µM (active) with HEK293. Also, the max response in the assay with CRL-7250 was -13.4%; with HaCat, -8.18%; in the assay with KB-3-1, 12.8%. Besides, the molecule was classed as inactive in the assay with HEK293, in the assay with HaCat and with KB-3-1.

For the molecule `NC(=O)c1cnccn1`, the Potency result in the assay with GB4, in the assay on HB3, with ICS, with JCK, in the assay with N140 and with P93_24 was “inactive” in each case. Further, the Potency entry in the assay with P94_40, with PAD, with PC15, with PC26, in the assay with PC49 and with SC27B was “inactive” in each case. Also, the Potency result in the assay on TAB109, in the assay with TAB113, in the assay with TAB165 and in the assay with W2 was “inactive” in each case. Further, the max response with CRL-7250 was 3.02% and 1.22%; in the assay with HEK293, -0.963%; in the assay with HaCat, -6.4%; with KB-3-1, -14%. In addition, the call with HEK293, in the assay with HaCat and in the assay on KB-3-1 was inactive.

For the molecule `S=C(NCc1ccc2c(c1)OCO2)N1CCN(c2ncnc3c2oc2ccccc23)CC1`, the Potency in the assay with CRL-7250 is 1.46 µM (active); in the assay with HEK293 it was 340 nM (active) and 4.11 µM (active). Besides, the max response was -64.3% in the assay with CRL-7250; -0.756% and -9.04% with HaCat.

On to `Oc1cccc(-c2nc(N3CCOCC3)c3oc4ncccc4c3n2)c1`, for which the Potency in the assay on CRL-7250 is 0.0762 µM (active); in the assay with HEK293, 0.171 µM (active).

Consider `CC(C)(C)NCC(O)c1ccc(O)c(CO)c1` (stereo unspecified), for which the max response was -2.87% and 2.98% in the assay on CRL-7250; -5.93% and 0.072% in the assay on HEK293; -0.699% with KB-3-1. For the same molecule, the result in the assay on HaCat was inactive.

As for `O=C(O)[C@@H](c1ccc(OCc2ccc3ccccc3n2)cc1)C1CCCC1`, the max response was -8.88% with CRL-7250, -13% with HEK293, -16.3% with HaCat and -4.52% with KB-3-1.

`NS(=O)(=O)c1cc2c(cc1Cl)NC=NS2(=O)=O`: the Potency entry in the assay on GB4, in the assay on HB3, with ICS, with JCK, with N140 and with P93_24 was “inactive” in each case. Further, the Potency entry in the assay on P94_40, in the assay with PAD, in the assay with PC15, in the assay with PC26, in the assay on PC49 and in the assay on SC27B was “inactive” throughout. Moreover, the Potency result in the assay on TAB109, with TAB113 and with W2 was “inactive” in each case. Also, the max response is -0.778% and -4.67% in the assay with CRL-7250; -4.01% and 0.386% in the assay on HEK293; -11.6% in the assay on HaCat; -5.96% in the assay with KB-3-1. For the same molecule, the call in the assay with HaCat and in the assay with KB-3-1 was inactive.

In the case of `O=C(Nc1ccc(F)c(C(F)(F)F)c1)Nc1nnc(-c2ccncc2)s1`, the max response in the assay with CRL-7250 is 2.14%; in the assay on HEK293, -22.6% and -26.4%; with HaCat, 2.71%; in the assay with KB-3-1, -7.12% and -14.7%. Besides, the call in the assay on HaCat was inactive.

As for `CN(C)C(=O)c1ccc(S(=O)(=O)c2ccc(NC(=O)[C@@](C)(O)C(F)(F)F)c(Cl)c2)cc1`, the Potency in the assay on CRL-7250 is 5.26 µM (active) and 5.8 µM (active); with HEK293, 3.72 µM (active). For the same molecule, the max response in the assay with HaCat was -8.31%; in the assay on KB-3-1, -27.1% and -22.5%. Also, in the assay with HaCat, the molecule was classed as inactive.

With `COc1ccc(-c2c(-c3ccc(O)cc3O)n[nH]c2C)cc1`, the Potency is 30.3 µM (active) in the assay with CRL-7250 and 27 µM (active) in the assay with HEK293. The outcome with HaCat was “inactive; activator”. In addition, the max response with KB-3-1 was -14.6%.

Regarding `CNCc1ccc(-c2[nH]c3cc(F)cc4c3c2CCNC4=O)cc1`, the outcome in the assay on CRL-7250 and with HaCat was inactive. Further, the Potency in the assay on HEK293 was 11.6 µM (active). For the same molecule, the max response is 4.8% in the assay on HaCat and 9.78% in the assay with KB-3-1.

Take `C[C@H](NC(=O)Cc1cc(F)cc(F)c1)C(=O)N[C@@H]1C(=O)N(C)c2ccccc2-c2ccccc21`: the molecule was classed as inactive with CRL-7250, with HaCat and in the assay with KB-3-1. Besides, the max response in the assay on HEK293 is -10.7%; in the assay with HaCat, -1.56%; with KB-3-1, 1.83%.

Take `NCCc1ccc(O)c(O)c1`: the Potency entry in the assay with GB4, with HB3, with ICS, in the assay with JCK, in the assay on P93_24 and in the assay with P94_40 was “inactive” throughout. Further, the Potency result in the assay with PAD, in the assay on PC15, in the assay on PC26, with PC49, in the assay on SC27B and in the assay on TAB109 was “inactive” each time. Also, the Potency entry with TAB113 and in the assay on TAB165 was “inactive” throughout. The max response in the assay on CRL-7250 was 1.67% and -14%; in the assay with HEK293, -42.9%; in the assay with HaCat, 2.7%; in the assay with KB-3-1, -3.12% and 0.713%. Further, the result in the assay on HaCat was inactive.
